The labels stand for the following.
B1: VH:VL chains; a variant is named by its letters at X, in order (parent)
chain 1: QVQLVQSGAEVKKPGASVKVSCKASGYTFTDYXMHWVRQAPGQGLEWMGXVNPNXXXTTYNQKFEGRVTMTTDTSTSTAYMELRSLRSDDTAVYYCARXNXLDXWGQGTTVTVSS
chain 2: DIQMTQSPSSLSASVGDRVTITCSVSSSVSSIYLHWYQQKPGKAPKLLIYSTSNLASGVPSRFSGSGSGTDFTLTISSLQPEDFATYYCQVYSGYPLTFGGGTKVEIK

This is one part of the list. How many sequences the whole screen found active is unknown.

In this assay the parent is B1. In words: yeast display scFab, FACS + sequencing. To be noted: with MET. In short, it runs like this:
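A heavy-chain CDR mutant scFab library on yeast was enriched magnetically with HGFR-Fc-coated Protein A beads for two rounds and then by FACS after labelling with 1 nM HGFR-Fc and anti-Myc in PBSB with 1% milk for 3 h at room temperature, gating the top 50% antigen-positive cells. Antigen binding was judged positive if a sequence turned up in both antigen-positive deep-sequencing samples and negative if it turned up only in the input.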
As for DTAESSSF, the antigen binding call is given as “no binding”.
As to YTGTSDGV, the antigen binding call was “no binding”.
As for VEGGGAVV, the antigen binding call is listed as “no binding”.
As to FRTKDDVY chain 1 E46K, the antigen binding call is “no binding”.
For DRAGDAAV the value was “no binding”; for SEARSAAV, “no binding”; for FRARSAAV, “binds”.
Turning to FRAGGSGD, the antigen binding call is “binds”.
FREGGSGD: the antigen binding call is “no binding”.
Turning to FAAGGSGD, the antigen binding call is given as “no binding”.
For FRKGGSGD, the antigen binding call is listed as “binds”.
As to VGETSYVD, the antigen binding call is listed as “no binding”.
Turning to SKAKGFGV, the antigen binding call is on record as “no binding”.
With SKKRGSGA the entry was “binds”.
SKTRGAGV: the antigen binding call is “no binding”.
On to SKAKGSGA, for which the antigen binding call is “binds”.
In the case of SKAGGAGA, the antigen binding call is recorded as “binds”.
Take SKERGDGA: the antigen binding call is on record as “no binding”.
For SKTKSSGA the value was “no binding”; for SKRKSSGA, “no binding”.
For SAAGGAGA chain 1 L45S the value was “no binding”.
With SKAKGSGV the entry was “binds”; with SGEEGSGA, “no binding”; with SKAGGVGA, “no binding”.
As to VAATADAV, the antigen binding call is “no binding”.
On to VAGTSDGA, for which the antigen binding call is reported as “no binding”.
With DATGGFGV, the antigen binding call is listed as “no binding”.
Take DAGEGFVA: the antigen binding call is recorded as “no binding”.
For VEEEAFAV the value was “no binding”; for VTGEDSLV, “no binding”; for VETGNSGA, “no binding”.
YRERGAAF: the antigen binding call is on record as “binds”.
Take YRERGAGF: the antigen binding call is given as “binds”.
Take DRGRDDAA: the antigen binding call is reported as “no binding”.
Turning to DAKEGDLV, the antigen binding call was “no binding”.
With YRAKGSLD the entry was “binds”.
Regarding DATGGSLD, the antigen binding call is reported as “no binding”.
Regarding YREKGSLD, the antigen binding call is given as “binds”.
As for YRTGGSLD, the antigen binding call is reported as “binds”.
In the case of YRTKASLD, the antigen binding call is listed as “binds”.
Consider DTREGDVA, for which the antigen binding call is recorded as “no binding”.
With STAESDGA the entry was “no binding”; with VGEGGDAY, “no binding”; with VAEKGFLV, “no binding”.
In the case of SRRETFVF, the antigen binding call is given as “no binding”.
For DGGTNDVA, the antigen binding call was “no binding”.
Regarding VAGTDAGD, the antigen binding call is given as “no binding”.
On to VKGRASGY, for which the antigen binding call is given as “no binding”.
In the case of FKGRGSGY, the antigen binding call was “binds”.
For FKGEGSLY, the antigen binding call is listed as “no binding”.
With FKGRGSLY, the antigen binding call is “binds”.
On to YTRGAALA, for which the antigen binding call is “no binding”.
For the variant YKRGASVA, the antigen binding call was “binds”.
On to YTRGADVA, for which the antigen binding call is given as “no binding”.
For YKRGASLA the value was “binds”; for YTRGASGA, “no binding”.
Regarding YTRGAAVA, the antigen binding call was “no binding”.
YRTAGSGD: the antigen binding call was “binds”.
For YRTAGSSD, the antigen binding call is recorded as “binds”.
Take YRTAGAGD: the antigen binding call is “binds”.
As for YRTAGAAD, the antigen binding call is listed as “binds”.
As for VATGDDGV, the antigen binding call is “no binding”.
Consider STAESSSF, for which the antigen binding call is reported as “no binding”.
As for DKTGNDVA, the antigen binding call is listed as “no binding”.
With DRAGDDVY the entry was “no binding”; with YTGTSAVA, “no binding”; with VKGRGSAA, “binds”.
For VAGRGSAA, the antigen binding call is “no binding”.
As for SKGRGSAA, the antigen binding call was “binds”.
With SAGRGSAA, the antigen binding call was “no binding”.
Regarding VKGRADAA, the antigen binding call is “no binding”.
With SEGRGDAA, the antigen binding call is given as “no binding”.
For the variant VRGGGFGV, the antigen binding call was “no binding”.
Consider VRGRGFLD, for which the antigen binding call is recorded as “binds”.
As to VRGGGFGD, the antigen binding call was “binds”.
With VEGGGDGD, the antigen binding call is given as “no binding”.
With VRRANFLD the entry was “no binding”; with AAGRGFLD, “no binding”.
For the variant DRGGDDVV, the antigen binding call is listed as “no binding”.
With YRTRSAVY the entry was “binds”; with YRARSAVY, “binds”.
For DREEGAVY, the antigen binding call was “no binding”.
With YRARSAGY, the antigen binding call was “binds”.
With YRTKGAVY, the antigen binding call is on record as “binds”.
Regarding SEARSAVY, the antigen binding call is reported as “no binding”.
SEREADWF: the antigen binding call is on record as “no binding”.
Consider VAGTGDWF, for which the antigen binding call is reported as “no binding”.
For AETKGDGA the value was “no binding”.
DGGRSAVF: the antigen binding call is “no binding”.
For FRRGSALA the value was “binds”; for FRRGSAVA, “binds”.
Take DRRGDAVA: the antigen binding call is on record as “no binding”.
For FREGSAVA, the antigen binding call is “no binding”.
For FRRGDAVA the value was “binds”; for FRRTDFVA, “no binding”.
With ARRGSDLA the entry was “no binding”; with DGGTNDGA, “no binding”; with DAAGADWY, “no binding”.
Turning to AAAGGSWS, the antigen binding call is listed as “no binding”.
VRTEDSWS: the antigen binding call is on record as “no binding”.
Take YRGRSSWS: the antigen binding call is “binds”.
As for YRKGGSWS, the antigen binding call is reported as “binds”.
In the case of DRKGGDWS, the antigen binding call is “no binding”.
YRARGSWS: the antigen binding call is “binds”.
For YRAAGSWS the value was “binds”; for VAEKGDGA, “no binding”; for YAEGGYGV chain 1 V68I, “no binding”.
DTTGSDWY: the antigen binding call is listed as “no binding”.
With VEGGGDVA the entry was “no binding”.
For SEARSDWF the value was “no binding”.
For VAGTGDAA, the antigen binding call is listed as “no binding”.
Consider SATTDSVD, for which the antigen binding call is “no binding”.
For VRARGDVS, the antigen binding call is reported as “binds”.
Regarding YRARSAWS, the antigen binding call was “binds”.
Take SEARSSWS: the antigen binding call is “no binding”.
As to VRAGGDVF, the antigen binding call is given as “no binding”.
For SEARSAWS the value was “no binding”; for VEKGGDVS, “no binding”.
For YRARSSWS the value was “binds”.
As for YRKKTDWS, the antigen binding call is given as “no binding”.
Take YRAEGAWS: the antigen binding call is “binds”.
Regarding FAEGDDVA, the antigen binding call is recorded as “no binding”.
With ATTGGDGV the entry was “no binding”; with VGGTGSGY, “no binding”.
With VTEGGDVY, the antigen binding call was “no binding”.
With VEKGGDAA, the antigen binding call was “no binding”.
On to VTERDDAV, for which the antigen binding call is “no binding”.
As to DAATADSS, the antigen binding call is “no binding”.
As for YAATADSS, the antigen binding call is listed as “no binding”.
With YRARGAAS, the antigen binding call is on record as “binds”.
Consider VAATADSS, for which the antigen binding call was “binds”.
Turning to YRARGSVS, the antigen binding call is “binds”.
For YRARGAVS the value was “binds”.
Turning to YAEESDGS, the antigen binding call was “no binding”.
As for STGEDDVY, the antigen binding call was “no binding”.
For DEEEGSAA the value was “no binding”.
Regarding YRARGAGS, the antigen binding call is “binds”.
With YKARGAWS the entry was “binds”; with YRARGAWS, “binds”; with YEEGTDWY, “no binding”.
Take DREEGDGV: the antigen binding call is “no binding”.
With DEAGTAVA the entry was “no binding”; with VAGRSFGS, “no binding”.
Turning to VRGRSSGS, the antigen binding call was “binds”.
For the variant VKRRDSGD, the antigen binding call is on record as “no binding”.
With AKGTASGD the entry was “no binding”; with VRAGDSLS, “no binding”.
On to VKRGSSGD, for which the antigen binding call was “binds”.
With VRGRAAGD the entry was “binds”.
For the variant VERGGFGS, the antigen binding call is “no binding”.
For the variant VRGRDYGD, the antigen binding call was “no binding”.
For VRRGGSGS the value was “binds”; for ARRGGSGS, “no binding”; for VRTGAVGD, “no binding”.
For VEKEGDAD, the antigen binding call is recorded as “no binding”.
Take VKEKGDWV: the antigen binding call is “no binding”.
In the case of DARGGDAA, the antigen binding call is “no binding”.
For the variant VAATASWV, the antigen binding call was “no binding”.
With SEARSDGS, the antigen binding call is given as “no binding”.
On to VTGTGDAD, for which the antigen binding call is listed as “no binding”.
For the variant DRGRDAWS, the antigen binding call is on record as “no binding”.
With VRTEDDWS, the antigen binding call is “no binding”.
As for VRERGAGS, the antigen binding call was “binds”.
VRAGGSGD: the antigen binding call is given as “binds”.
For the variant VRERGDAS, the antigen binding call is recorded as “no binding”.
Turning to VRERGDGS, the antigen binding call is reported as “no binding”.
With VRGRSAWS, the antigen binding call is on record as “binds”.
With VRRGGSGD the entry was “binds”; with SREAADWA, “no binding”.
On to SEARSDWA, for which the antigen binding call is on record as “no binding”.
For AARADSGY the value was “no binding”; for VAATAAGA, “no binding”.
In the case of DKTKGDWV, the antigen binding call was “no binding”.
With VRAGAAGV the entry was “no binding”; with VRRGSAGS, “binds”.
As for VTTKSAGD, the antigen binding call is “no binding”.
With VRAGDDGS the entry was “no binding”; with VRRGSSGD, “binds”; with VRRGSAGD, “binds”.
Regarding VRAGADGV, the antigen binding call is “no binding”.
With ARRGSAVS the entry was “no binding”.
With VEGTSSGD the entry was “no binding”.
As for VRAGAAGS, the antigen binding call was “binds”.
As for DKGEGAGV, the antigen binding call was “no binding”.
With STAESDVA the entry was “no binding”.
With YRRGGSGD the entry was “binds”.
For VRRETVSD the value was “no binding”; for VRRGSASD, “binds”; for VRRAADSD, “no binding”.
Regarding SAGEGDVF, the antigen binding call was “no binding”.
With FRGRASAD, the antigen binding call is “binds”.
Consider DRGRGSAD, for which the antigen binding call is recorded as “binds”.
Regarding DEGGTSAD, the antigen binding call is on record as “no binding”.
On to VKGRGSAD, for which the antigen binding call is on record as “binds”.
On to FKGRGAAV, for which the antigen binding call is listed as “binds”.
As to VKEGGSAD, the antigen binding call is listed as “no binding”.
For FKGRGFVV the value was “no binding”; for FTGRAAAV, “no binding”.
On to VKAGASAD, for which the antigen binding call is “no binding”.
Turning to DTGTSAAF, the antigen binding call is listed as “no binding”.
As to STGEADAS, the antigen binding call is on record as “no binding”.
For YAEESDWV, the antigen binding call is recorded as “no binding”.
As to ATGGAAGD, the antigen binding call was “no binding”.
For VGGTSDGA, the antigen binding call is listed as “no binding”.
As for FAGRGSSD, the antigen binding call is given as “no binding”.
Take VKTKGVVD: the antigen binding call is listed as “no binding”.
As to FAGRGSAD, the antigen binding call was “binds”.
For FTGRGSAD the value was “no binding”; for VKGRGVVD, “binds”; for FKGRGAAD, “binds”.
As to VAGRGVGD, the antigen binding call is “no binding”.
For the variant FKGRGSAD, the antigen binding call was “binds”.

Source of the values: the emibetuzumab library of Makowski et al. (2022).
